Data on 15 molecules can be found in PubChem BioAssay (EPA / NIEHS).

Assay [1] concerns the target Retinoic acid receptor alpha (Homo sapiens) (UniProt P10276). Put plainly: ATG_DR5_RAR_CIS: Attagene CIS-FACTORIAL HepG2 Assay for human Retinoic Acid Receptor Alpha (RARE), DR5 submotif (AID 2282934). Particulars: HepG2 Attagene cis-factorial RARE DR5 reporter, mRNA; actives raise or lower the signal. The method, boiled down: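 Read-out: DR5-driven reporter transcript measured by RT-PCR, 6-FAM primer extension, HpaI digest and capillary electrophoresis. Human HepG2 liver cells carry transiently transfected cis-element reporter constructs; dosing lasts 24 h. Gain or loss of signal fitted against DMSO baseline.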

The target of assay [2] is Transcription factor E2F1 (Homo sapiens) (UniProt Q01094). Put plainly: ATG_E2F_CIS: Attagene CIS-FACTORIAL HepG2 Assay for human E2F Transcription Factor 1 (AID 2282935). Particulars: HepG2 Attagene cis-reporter, E2F reporter RNA transcripts; actives raise or lower the signal. A digest of the protocol: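 Liver-derived HepG2 cells expressing transfected promoter-driven reporter units received test chemical for 24 hours. Signal gains or losses were fitted bidirectionally against DMSO.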
Transcription factor E2F1 (Homo sapiens), sequence (Q01094 whole entry, looked up): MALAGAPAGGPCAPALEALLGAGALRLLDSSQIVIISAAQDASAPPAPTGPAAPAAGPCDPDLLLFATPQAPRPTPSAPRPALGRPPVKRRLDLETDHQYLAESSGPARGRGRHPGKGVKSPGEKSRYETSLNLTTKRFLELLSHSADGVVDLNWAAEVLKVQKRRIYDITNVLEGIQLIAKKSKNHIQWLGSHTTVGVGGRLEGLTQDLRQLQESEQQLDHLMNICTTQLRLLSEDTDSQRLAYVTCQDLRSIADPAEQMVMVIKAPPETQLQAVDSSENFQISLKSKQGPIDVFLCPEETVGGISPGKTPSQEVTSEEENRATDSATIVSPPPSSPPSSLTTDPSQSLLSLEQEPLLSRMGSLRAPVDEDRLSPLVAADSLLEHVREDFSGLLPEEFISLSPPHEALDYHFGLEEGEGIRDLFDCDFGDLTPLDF

The target in assay [3] is Myc proto-oncogene protein (Homo sapiens) (UniProt P01106). Put plainly: ATG_Myc_CIS: Attagene CIS-FACTORIAL HepG2 Assay for human Myelocytomatosis (Myc) Proto-Oncogene Transcription Factor (AID 2282990). Particulars: HepG2, Attagene cis-reporter transcription factor activity; actives raise or lower the signal. The method, boiled down:
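Read-out: fluorescent reporter mRNA fragments resolved by capillary electrophoresis after RT-PCR. Human HepG2 liver cells carried transfected cis-element reporter units and were dosed for 24 h. Gain or loss of signal fitted relative to DMSO baseline.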

The target of assay [4] is Retinoic acid receptor RXR-alpha (Homo sapiens) (UniProt P19793). Description: ATG_RXRa_TRANS: Attagene TRANS-FACTORIAL HepG2 Assay for human Retinoid X Receptor alpha (RXRa) (AID 2283012; active = hit-call score of the fitted dose curve at least 0.9, where 1 is the maximum). A digest of the protocol: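 Measures exogenous chimeric NR-GAL4 activity in transfected HepG2 liver cells after 24 h of dosing. Induced reporter mRNA was detected by RT-PCR with capillary electrophoresis, and gain of signal was analysed against DMSO.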
Retinoic acid receptor RXR-alpha (Homo sapiens), sequence (P19793 whole entry, looked up, the tested form may be a part): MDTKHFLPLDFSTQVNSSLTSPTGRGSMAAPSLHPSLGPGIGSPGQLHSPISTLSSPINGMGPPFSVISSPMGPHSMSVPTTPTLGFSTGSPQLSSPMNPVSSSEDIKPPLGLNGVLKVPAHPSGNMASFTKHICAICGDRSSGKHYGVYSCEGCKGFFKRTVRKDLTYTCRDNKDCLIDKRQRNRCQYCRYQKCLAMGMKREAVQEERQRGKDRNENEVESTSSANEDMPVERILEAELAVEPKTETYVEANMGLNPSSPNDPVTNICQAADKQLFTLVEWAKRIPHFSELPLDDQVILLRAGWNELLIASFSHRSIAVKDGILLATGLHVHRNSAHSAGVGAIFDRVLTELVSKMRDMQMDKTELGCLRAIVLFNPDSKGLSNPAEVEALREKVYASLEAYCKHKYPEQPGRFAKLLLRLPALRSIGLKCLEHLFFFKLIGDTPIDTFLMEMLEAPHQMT

Assay [5] is described as follows: CCTE_Harrill_HTTr_CellCount_MCF7: CCTE's Cell Proliferation Assessment for the High-Throughput Transcriptomics (HTTr) Platform, Harrill Lab (AID 2284012; active = hit-call score of the fitted dose curve at least 0.9, where 1 is the maximum;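 note: cells exposed to compound for six hours; intended direction is loss of nuclei count meaning fewer cells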). A digest of the protocol:
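Cell count served as viability reporter: loss of Hoechst-stained nuclei, counted by high content imaging, marks decreased growth or survival. Exposure was 6 h in MCF-7 cells across eight concentrations, with DMSO as baseline.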

Assay [6] has as its target Hepatocyte nuclear factor 4-alpha (Homo sapiens) (UniProt P41235). Description: ATG_HNF4a_TRANS: Attagene TRANS-FACTORIAL HepG2 Assay for human Hepatocyte Nuclear Factor 4 alpha (HNF4a) (AID 2282982; active = hit-call score of the fitted dose curve at least 0.9, where 1 is the maximum). Particulars: HepG2 HNF4a transactivation reporter, mRNA readout. The method, boiled down:
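Endpoint reflects transcriptional activation of a GAL4-UAS reporter by an HNF4a-GAL4 chimera in transfected HepG2 cells, 24 h post-dosing. Fluorescence from RT-PCR products separated by capillary electrophoresis; DMSO baseline.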

Assay [7] concerns the target human RAR-related Orphan Receptor gamma (RORg), RORC (gene 6097) (UniProt P51449). Put plainly: ATG_RORg_TRANS: Attagene TRANS-FACTORIAL HepG2 Assay for human RAR-related Orphan Receptor gamma (RORg) (AID 2283011; active = hit-call score of the fitted dose curve at least 0.9, where 1 is the maximum). The method, boiled down:
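First, HepG2 liver cells were transfected with GAL4-UAS-driven reporter constructs and the RORg-Gal4 fusion. Next, they were treated with chemical for 24 h. Finally, reporter mRNA was quantified by RT-PCR and capillary electrophoresis, with upward activity fitted against DMSO.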

Assay [8] is described as follows: CCTE_Shafer_MEA_acute_spike_number: CCTE's Neural Acute Assay for Total Number of Spikes, Shafer Lab (AID 2284008).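 For AC50: curve fitted for decrease in spike count so AC50 reflects inhibitors.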 The method, boiled down: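 Read-out is the total spike count over 40 min, expressed as percent change from each well's own pre-treatment baseline and fitted in the loss direction against DMSO. Rat cortical neurons were exposed at 0.03-40 uM on DIV 13 or 15.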

A short description of assay [9]: CCTE_Shafer_MEA_acute_burst_number: CCTE's Neural Acute Assay for Single-Electrode Bursts, Shafer Lab (AID 2284013). The method, boiled down: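 Percent change in single-electrode burst number per well, from 40-min recordings taken before and after adding compound (0.03-40 uM) to primary rat cortical neurons on MEA plates at DIV 13 or 15, 37 C.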
Assay [10] can be described thus: CCTE_Shafer_MEA_acute_burst_duration_mean: CCTE's Neural Acute Assay for Mean Burst Duration, Shafer Lab (AID 2284014).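 Note: hits are decreases in mean burst duration relative to DMSO controls.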 A digest of the protocol:
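Rat cortical cultures, DIV 13/15; 40 min baseline, then 40 min with compound (0.03-40 uM), 37 C. Spikes: 300-5000 Hz band-pass, 8x rms threshold. Read-out: % change in mean single-electrode burst duration, DMSO-referenced, loss direction.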

Assay [11] in a line: CCTE_Shafer_MEA_acute_per_burst_spike_number_mean: CCTE's Neural Acute Assay for Average Number of Spikes Per Burst, Shafer Lab (AID 2284015).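 Note: hits are decreases in mean spikes per burst versus baseline.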 The method, boiled down: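 Read-out: percent change in mean spikes per burst, each well's post-exposure 40-min recording versus its own 40-min baseline. Rat cortical cultures, DIV 13 or 15, compounds 0.03-40 uM; DMSO is negative control, loss-of-signal fitting.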

The nature of assay [12]: CCTE_Shafer_MEA_acute_interburst_interval_mean: CCTE's Neural Acute Assay for Mean Interburst Interval, Shafer Lab (AID 2284016).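 Note: percent change of mean interburst interval versus each well's own pre-dose baseline; curves fitted for decrease in interburst interval relative to DMSO.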 The method, boiled down: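 Rat cortical cultures, DIV 13/15; 20 min equilibration, 40 min baseline, compound 0.03-40 uM, 40 min re-recording, 37 C. Spikes detected at 8x rms noise (300-5000 Hz band-pass). Endpoint: % change in interburst interval, fitted in loss direction vs DMSO.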

A short description of assay [13]: CCTE_Shafer_MEA_acute_burst_percentage_mean: CCTE's Neural Acute Assay for Percentage of Spikes in a Burst, Shafer Lab (AID 2284017).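 For AC50: curve fitted for loss of signal so potency reflects decreased burst percentage.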 The method, boiled down: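 Rat cortical cultures, DIV 13/15, 37 C. Spikes detected at 8x rms noise (300-5000 Hz band-pass). Burst spikes/total spikes averaged across electrodes per well; % change post- vs pre-treatment (40 min each), loss-of-signal fit vs DMSO.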

A short description of assay [14]: CCTE_Shafer_MEA_acute_burst_percentage_std: CCTE's Neural Acute Assay for Standard Deviation of Burst Percentage, Shafer Lab (AID 2284018).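 Note: fitted in the negative direction so actives lower burst percentage SD.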 The method, boiled down:
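Rat primary cortical neurons on 48-well MEAs, DIV 13 or 15, 37 C. 40-min baseline then 40-min recording with compound (0.03-40 uM); well-level SD of per-electrode burst spike percentage, expressed as percent change from baseline.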

The nature of assay [15]: CCTE_Shafer_MEA_acute_per_network_burst_spike_number_mean: CCTE's Neural Acute Assay for Average Number of Spikes in a Network Burst, Shafer Lab (AID 2284019).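 For AC50: curve fitted for loss of signal so actives reduce spikes per network burst.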 A digest of the protocol: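 Rat cortical cultures, DIV 13/15; spike threshold 8x rms noise, 300-5000 Hz band-pass, 12.5 kHz sampling; wells need >/= 10 active electrodes. Compound 0.03-40 uM, 40 min, 37 C; % change vs own baseline, DMSO negative control.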

The nature of assay [16]: CCTE_Shafer_MEA_acute_per_network_burst_spike_number_std: CCTE's Neural Acute Assay for Standard Deviation of Number of Spikes in a Network Burst, Shafer Lab (AID 2284020).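 Note: fitted for decrease in spike-number SD versus DMSO so actives lower it.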 A digest of the protocol: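 Rat cortical cultures, DIV 13/15, 37 C; 20-min stabilisation, 40-min baseline, compound 0.03-40 uM, 40-min re-record. Spikes detected at 8x rms noise (300-5000 Hz band-pass). Readout: % change from baseline in per-burst spike-number SD.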

Assay [17] can be described thus: CCTE_Shafer_MEA_acute_per_network_burst_electrodes_number_mean: CCTE's Neural Acute Assay for Mean Number of Electrodes in a Network Burst, Shafer Lab (AID 2284021).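 Note: curves fitted for decreases only so hits reduce electrodes per burst.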 A digest of the protocol: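 Primary rat cortical networks, mwMEA, 37 C. 20 min stabilization, 40 min baseline, compound 0.03-40 uM, 40 min re-record. Wells need >=10 active electrodes; percent change per well, negative fitting direction.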

The nature of assay [18]: CCTE_Shafer_MEA_acute_network_burst_percentage: CCTE's Neural Acute Assay for Percentage of Network Bursts, Shafer Lab (AID 2284022).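 Note: curves fitted for loss so actives lower network burst percentage.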 A digest of the protocol:
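Readout is the fraction of spikes falling in network bursts, expressed as per-well percent change from a 40-min pre-exposure baseline. Primary rat cortical neurons on MEA were exposed to 0.03-40 uM compound on DIV 13 or 15 and recorded for 40 min at 37 C.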

Assay [19] can be described thus: CCTE_Shafer_MEA_acute_cross_correlation_HWHM: CCTE's Neural Acute Assay for Cross Correlation at Half Width at Half Maximum, Shafer Lab (AID 2284026).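 For outcome: spontaneous network firing of rat primary cortical neurons on multiwell microelectrode arrays.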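 Note: percent change per well from pre-dose baseline in spike cross-correlogram half width; hits are a decrease in cross-correlogram half width relative to DMSO.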 A digest of the protocol:
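Rat cortical neuron cultures on microelectrode arrays were equilibrated 20 min at 37 C, recorded 40 min at baseline, then 40 min after compound addition (0.03-40 uM, ≥3 wells). Spikes were detected at 8x rms noise after 300-5000 Hz band-pass filtering.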

Assay [20] is described as follows: CCTE_Shafer_MEA_acute_LDH: CCTE's Lactate Dehydrogenase Assay for Cytotoxicity in the Neural Acute Assay, Shafer Lab (AID 2284086; active = hit-call score of the fitted dose curve at least 0.9, where 1 is the maximum;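 note: active means LDH release rises above DMSO vehicle level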). A digest of the protocol:
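Medium collected from MEA wells of primary rat cortical cultures (DIV 13 or 15) immediately after 40 min chemical exposure is assayed spectrophotometrically for lactate dehydrogenase activity. Endpoint fitted in positive direction versus DMSO.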

The structures appear in SMILES notation. Inconclusive results are not listed. Activity calls are given as the source filed them. Rule for the calls, unless noted: active = hit-call score of the fitted dose curve at least 0.9, where 1 is the maximum; inactive = score below 0.9.

human RAR-related Orphan Receptor gamma (RORg), RORC (gene 6097), sequence (P51449 whole entry, looked up, the tested form may be a part): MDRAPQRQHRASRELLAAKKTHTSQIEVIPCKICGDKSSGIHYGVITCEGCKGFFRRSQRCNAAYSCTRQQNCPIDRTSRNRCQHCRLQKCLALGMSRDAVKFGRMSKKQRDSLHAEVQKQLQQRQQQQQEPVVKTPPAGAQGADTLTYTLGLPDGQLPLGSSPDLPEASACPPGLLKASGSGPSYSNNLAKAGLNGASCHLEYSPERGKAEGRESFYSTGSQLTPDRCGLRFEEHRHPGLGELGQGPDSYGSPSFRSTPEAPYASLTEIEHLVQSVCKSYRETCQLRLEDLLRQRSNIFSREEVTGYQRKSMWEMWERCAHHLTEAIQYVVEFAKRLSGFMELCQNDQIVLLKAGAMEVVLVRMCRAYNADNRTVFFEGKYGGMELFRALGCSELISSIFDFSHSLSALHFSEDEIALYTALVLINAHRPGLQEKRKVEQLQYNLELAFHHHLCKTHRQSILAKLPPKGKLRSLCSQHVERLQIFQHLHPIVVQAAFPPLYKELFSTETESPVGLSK
Hepatocyte nuclear factor 4-alpha (Homo sapiens), sequence (P41235 whole entry, looked up, the tested form may be a part): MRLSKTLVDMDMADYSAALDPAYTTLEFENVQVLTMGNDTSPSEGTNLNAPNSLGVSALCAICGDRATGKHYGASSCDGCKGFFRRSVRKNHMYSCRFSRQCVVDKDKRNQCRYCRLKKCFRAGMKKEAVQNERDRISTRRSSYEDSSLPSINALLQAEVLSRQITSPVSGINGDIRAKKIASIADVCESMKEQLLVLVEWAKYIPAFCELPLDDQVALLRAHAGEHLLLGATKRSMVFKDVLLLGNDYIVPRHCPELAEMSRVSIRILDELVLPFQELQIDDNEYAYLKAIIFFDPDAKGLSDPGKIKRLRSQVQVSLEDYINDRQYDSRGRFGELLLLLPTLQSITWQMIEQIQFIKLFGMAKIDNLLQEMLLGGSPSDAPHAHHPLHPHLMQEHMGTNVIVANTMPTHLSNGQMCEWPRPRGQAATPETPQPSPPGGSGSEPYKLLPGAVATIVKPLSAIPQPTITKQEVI
Retinoic acid receptor alpha (Homo sapiens), sequence (P10276 whole entry, looked up): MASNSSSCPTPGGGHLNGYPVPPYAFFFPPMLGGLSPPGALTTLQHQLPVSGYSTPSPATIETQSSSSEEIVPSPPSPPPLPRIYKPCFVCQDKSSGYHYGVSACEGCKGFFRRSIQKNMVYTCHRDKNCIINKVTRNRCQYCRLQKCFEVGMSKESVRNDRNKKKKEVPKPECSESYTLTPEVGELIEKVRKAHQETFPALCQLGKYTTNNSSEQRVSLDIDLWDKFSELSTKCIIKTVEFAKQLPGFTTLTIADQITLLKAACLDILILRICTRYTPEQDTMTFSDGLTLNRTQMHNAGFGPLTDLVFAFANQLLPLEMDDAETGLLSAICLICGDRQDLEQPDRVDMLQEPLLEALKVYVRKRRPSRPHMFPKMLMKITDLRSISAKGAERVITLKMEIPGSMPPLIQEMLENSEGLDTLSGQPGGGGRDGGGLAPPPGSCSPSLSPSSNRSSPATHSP
Myc proto-oncogene protein (Homo sapiens), sequence (P01106 whole entry, looked up, the tested form may be a part): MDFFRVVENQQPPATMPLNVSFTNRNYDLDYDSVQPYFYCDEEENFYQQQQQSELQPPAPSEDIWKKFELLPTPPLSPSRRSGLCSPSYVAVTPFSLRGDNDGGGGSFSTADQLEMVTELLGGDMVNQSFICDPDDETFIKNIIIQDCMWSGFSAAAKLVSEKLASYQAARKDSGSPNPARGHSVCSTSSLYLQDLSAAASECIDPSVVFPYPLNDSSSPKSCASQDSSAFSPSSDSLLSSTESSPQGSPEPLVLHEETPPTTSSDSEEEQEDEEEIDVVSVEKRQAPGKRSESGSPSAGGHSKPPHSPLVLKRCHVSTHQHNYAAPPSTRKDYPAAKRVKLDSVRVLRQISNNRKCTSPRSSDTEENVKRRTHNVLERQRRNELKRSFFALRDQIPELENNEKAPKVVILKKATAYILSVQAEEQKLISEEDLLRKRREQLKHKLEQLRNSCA

Regarding `O=C(C1CCCCC1)N1CC(=O)N2CCc3ccccc3C2C1` (configuration not stated), the call in [1], in [2], in assay [3], in assay [4] and in [5] was inactive.
Regarding `COc1c2occc2cc2ccc(=O)oc12`, the molecule was classed as inactive in assay [1] and in assay [4].
For `CC(=O)OC(C)(C)Cc1ccccc1`, the molecule was called inactive in assay [1], in assay [6] and in assay [7].
As a reminder, the AC50 is the concentration at which the activity in the assay is half-maximal. Regarding `O=[N+]([O-])c1cc(S(=O)(=O)Nc2ccccc2)ccc1Nc1ccccc1`, the AC50 in assay [8] is 2980 nM (active); in assay [13] it was 25100 nM (active); in assay [14] it was 15000 nM (active); in assay [15] it was 1260 nM (active); in assay [16], 1220 nM (active); in assay [19], 20900 nM (active). In addition, the call in [9], in assay [10], in assay [11], in assay [12], in assay [17] and in assay [18] was inactive. The result in assay [20] was inactive.
On to `CCCCC(CC)COC(=O)C=Cc1ccc(OC)cc1` (configuration not stated), for which the molecule was classed as inactive in [5].
Regarding `OCCc1ccccn1`, the call in assay [2], in [6], in assay [7] and in assay [4] was inactive.
For the molecule `Oc1ccc(Cl)cc1C1CCCC1`, the molecule was called inactive in [1], in [6] and in assay [5]. In addition, the AC50 in assay [4] is 17600 nM (active).
As for `COc1ccc(C(=O)c2ccccc2O)c(O)c1`, the values for the AC50 in assay [8], in [9] and in assay [18] were 21.5 nM (active), 3 nM (active) and 3 nM (active), respectively. Also, the molecule was classed as inactive in assay [10], in assay [11], in assay [12], in assay [13], in [14] and in [15]. The result in assay [16], in assay [17], in assay [19] and in [20] was inactive.
As to `Brc1ccc(Oc2ccc(Br)cc2)cc1`, the result in assay [1], in assay [7] and in [4] was inactive.
On to `CCC(C)(CCC(C)C)C(=O)O` (configuration not stated), for which the call in assay [1], in assay [6] and in assay [7] was inactive.
`CCO[Si](CCCN)(OCC)OCC`: the result in [2], in [6], in [3] and in [4] was inactive.
As for `CCOC(=O)c1ccccc1`, the call in [2], in [3] and in assay [7] was inactive.
Consider `C1CN(CCOCCN2CCOCC2)CCO1`, for which the molecule was called inactive in assay [8], in assay [9], in [10], in assay [11], in [12] and in [13]. Moreover, the molecule was classed as inactive in [14], in [15], in assay [16], in [17], in assay [18] and in [20]. Besides, the AC50 in [19] is 3 nM (active).
With `CC/C=C/CCO`, the outcome in [2], in assay [3] and in [7] was inactive.
With `Cc1c(C(N)=O)cc([N+](=O)[O-])cc1[N+](=O)[O-]`, the AC50 in assay [8] is 3 nM (active). For the same molecule, the call in assay [9], in assay [10], in assay [11], in [12], in assay [13] and in assay [14] was inactive. Besides, the result in assay [15], in assay [16], in [17], in assay [18], in [19] and in assay [20] was inactive.
